The text below walks through data of PubChem BioAssay (NCATS).

The nature of test [1]: qHTS profiling for inhibitors of Plasmodium falciparum proliferation (AID 504749).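 Also: 0% = DMSO vehicle and full inhibition = artemisinin control; nearly all actives have a fitted effect of over 60% in size.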 The conditions noted are these: P. falciparum in erythrocytes, SYBR Green DNA, 72 h, at 28.7 µM (top of the series). Summed up:
(§1)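 SYBR Green fluorescence of parasite DNA, read after lysis and overnight dark incubation, measured growth over 72 h in erythrocyte culture at 0.3% parasitemia and 2.5% hematocrit. Data normalised to DMSO and 0.29 uM artemisinin, with plate-drift correction.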
(In general: qHTS replaces the single test concentration by a dilution series.)

Another test deals with 3D7. Described as above. The conditions noted are these: P. falciparum in erythrocytes, SYBR Green DNA, 72 h; series mostly up to 28.7 µM. In outline:
as §1

The next test relates to 7G8. The description is as above. The conditions noted are these: P. falciparum in erythrocytes, SYBR Green DNA, 72 h; series mostly up to 28.7 µM. Summed up: as §1
In the next test the test system is AA1029. Described as above. The conditions noted are these: P. falciparum in erythrocytes, SYBR Green DNA, 72 h; series mostly up to 28.7 µM. In outline: as §1
Another test relates to AS120. Described as above. The note with it: P. falciparum in erythrocytes, SYBR Green DNA, 72 h; series mostly up to 28.7 µM. In outline:
as §1

In a further test the test system is ATS189. Described as above. The conditions noted are these: P. falciparum in erythrocytes, SYBR Green DNA, 72 h; series mostly up to 28.7 µM. In outline:
as §1

The test system of another test is ATS95. The description is as above. The note with it: P. falciparum in erythrocytes, SYBR Green DNA, 72 h; series mostly up to 28.7 µM. In outline:
as §1

Another test deals with C2A. The test is described as above. The conditions noted are these: P. falciparum in erythrocytes, SYBR Green DNA, 72 h; series mostly up to 28.7 µM. In outline: as §1
Another test relates to CP185. Described as above. The conditions noted are these: P. falciparum in erythrocytes, SYBR Green DNA, 72 h; series mostly up to 28.7 µM. Summed up: as §1
The next test concerns CP191. Described as above. The note with it: P. falciparum in erythrocytes, SYBR Green DNA, 72 h; series mostly up to 28.7 µM. Summed up:
as §1

In a further test the test system is CP192. The description is as above. The note with it: P. falciparum in erythrocytes, SYBR Green DNA, 72 h; series mostly up to 28.7 µM. Summed up: as §1
For a further test, the system named is CP194. The description is as above. The note with it: P. falciparum in erythrocytes, SYBR Green DNA, 72 h; series mostly up to 28.7 µM. Summed up:
as §1

In the next test the test system is CP201. Described as above. The conditions noted are these: P. falciparum in erythrocytes, SYBR Green DNA, 72 h; series mostly up to 28.7 µM. Summed up: as §1
Another test has as its system CP203. Described as above. The note with it: P. falciparum in erythrocytes, SYBR Green DNA, 72 h; series mostly up to 28.7 µM. In outline:
as §1

In a further test the test system is CP211. Described as above. The conditions noted are these: P. falciparum in erythrocytes, SYBR Green DNA, 72 h; series mostly up to 28.7 µM. In outline: as §1
The test system of another test is CP215. The test is described as above. The note with it: P. falciparum in erythrocytes, SYBR Green DNA, 72 h; series mostly up to 28.7 µM. In outline: as §1
Another test has as its system CP217. The test is described as above. The conditions noted are these: P. falciparum in erythrocytes, SYBR Green DNA, 72 h; series mostly up to 28.7 µM. Summed up: as §1
A short description of test [2]: Dual reporter qHTS for antagonist of Pregnane X Receptor (hPXR) against the NCATS DSHEA and TCM libraries: Fluorescence Readout (AID 1920061). Also: 0% is about no effect. Summed up:
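In antagonist mode, 2 uM rifampicin was added to hPXR-Luc HepG2 cells alongside test substances, incubated 24 h at 37 C; luminescence gave reporter activity, and CellTiter-Fluor fluorescence (405/540 nm) gave viability.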

Test [3] is described as follows: qHTS drug screen for cell cycle checkpoint inhibitors in PARPi-resistant BRCA-mutant ovarian cancer cell lines. (AID 1963452; calls by dose curve). The note with it: PEO1/OlaR viability, CellTiter-Glo luminescence, 96 h, stronger effect = lower value. Summed up: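 PEO1, PEO4 and PEO1/OlaR ovarian cancer cells, 600 per well, exposed 96 h at 37C to a dilution series. Viability read by CellTiter-Glo luminescence, normalized to DMSO and empty wells; activity summarized as Z-AUC.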

[4] abbreviates: measured here: PEO1 parental Z-AUC.

Inconclusive results are not listed. The source made the active and inactive calls. Unless noted, calls follow the shape of the dose curve; as a rule, active = well fitted curve in the direction sought with a large enough effect; inconclusive = small, poorly fitted or top-dose-only effect, or another doubt; inactive = no such curve, though single readings can be large; an effect the other way counts as inactive or inconclusive.

Consider `NC(=O)NC(=O)Cc1ccccc1`, for which the figures for the activity, negative = inhibition in [1] (parasite line A) and in test [1] (parasite line B) were 2.68% (inactive) and -4.74% (inactive), respectively. The Potency result with 3D7, with 7G8, in the test on AA1029, in the test with AS120, in the test with ATS189 and in the test on ATS95 was “inactive” in each case. Besides, the Potency result in the test on C2A, in the test on CP185, in the test with CP191, in the test with CP192, in the test on CP194 and in the test with CP201 was “inactive” each time. Besides, the Potency entry in the test on CP203, with CP211, in the test on CP215 and in the test with CP217 was “inactive” in each case.
Regarding `O=C1O[C@H]([C@@H](O)CO)C(O)=C1O`, in test [2], the result was inactive. For the same compound, the activity, negative = inhibition in [1] (parasite line A) was 10.5% (inactive); in [1] (parasite line B) it was 5.51% (inactive). The Potency result with 3D7, in the test on 7G8, with AA1029, in the test on AS120, in the test on ATS189 and in the test with ATS95 was “inactive” each time. In addition, the Potency entry in the test with C2A, in the test with CP185, with CP191, with CP192, in the test on CP194 and in the test on CP201 was “inactive” each time. Moreover, the Potency result in the test with CP203, with CP211, in the test with CP215 and in the test with CP217 was “inactive” in each case.
For the compound `CC(=O)OCC(=O)[C@@]1(O)CC[C@H]2[C@@H]3CCC4=CC(=O)CC[C@]4(C)[C@H]3C(=O)C[C@@]21C`, the Z-AUC in [3] was -1.11 (inactive); in test [3] (setting [4]), -0.142; in test [3] (measured here: PEO4 Z-AUC), -0.613.
On the same counts, the results for `CC(C)c1c(C(=O)Nc2ccccc2)c(-c2ccccc2)c(-c2ccc(F)cc2)n1CC[C@@H](O)C[C@@H](O)CC(=O)O` are -0.739 (inactive), -0.99 and -1.27.
For `Nc1nc2c(ncn2CCC(CO)CO)c(=O)[nH]1`, the results for the activity, negative = inhibition in test [1] (parasite line A) and in [1] (parasite line B) were 3.65% (inactive) and -4.23% (inactive), respectively. Besides, the Potency result in the test with 3D7, in the test on 7G8, with AA1029, in the test on AS120, with ATS189 and in the test on ATS95 was “inactive” throughout. In addition, the Potency result with C2A, in the test on CP185, with CP191, in the test on CP192, in the test on CP194 and with CP201 was “inactive” each time. Besides, the Potency entry with CP203, in the test with CP211, with CP215 and in the test with CP217 was “inactive” in each case.
Regarding `CC1=C(/C=C/C(C)=C/C=C/C(C)=C/C(=O)O)C(C)(C)CCC1`, the Z-AUC was -0.215 (inactive) in test [3], 0.0467 in test [3] (setting [4]) and 0.421 in test [3] (measured here: PEO4 Z-AUC). Also, the results for the activity, negative = inhibition in test [1] (parasite line A) and in test [1] (parasite line B) were 11.8% (inactive) and -26.7% (inactive), respectively. For the same compound, the Potency result in the test on 3D7, in the test on 7G8, in the test on AA1029, with AS120, in the test on ATS189 and with ATS95 was “inactive” each time. Moreover, the Potency result in the test with C2A, with CP185, in the test with CP191, in the test on CP192, in the test with CP194 and in the test with CP201 was “inactive” each time. The Potency result in the test on CP211, with CP215 and with CP217 was “inactive” throughout.
Take `Nc1ccc(S(=O)(=O)Nc2ccccc2)cc1`: the figures for the activity, negative = inhibition in test [1] (parasite line A) and in [1] (parasite line B) were -9.52% (inactive) and 11.6% (inactive), respectively. Further, the Potency entry with 3D7, in the test with 7G8, in the test with AA1029, with AS120, with ATS189 and in the test on ATS95 was “inactive” each time. Moreover, the Potency result with C2A, in the test with CP185, with CP191, with CP192, with CP194 and with CP201 was “inactive” each time. The Potency result in the test on CP203, in the test with CP211, with CP215 and with CP217 was “inactive” in each case.
